From PubChem BioAssay (NCI)
The panel holds about 79,000 compounds, 15% with a hit somewhere; the sample as a whole holds those more often. A number with no mark means an inactive call. The source made the active and inactive calls. Cut-off read from the data, not from the text of the source: active = growth inhibition above about 70%; inactive = the rest.

Assays:
[1] = NCI Yeast Anticancer Drug Screen. Data for the wt1 strain (AID 149);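 note: 0% = growth of vehicle-treated wt1 cultures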; details: S. cerevisiae wt1 strain (SPY 50644) growth inhibition, stronger effect = higher value
Outline: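 The wt1 strain was treated with compounds, and growth was compared with vehicle-treated cultures to give inhibition.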

[2] = NCI Yeast Anticancer Drug Screen. Data for the rad50EPP+ strain (AID 151);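 note: 0% = growth of vehicle-treated control cultures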; details: S. cerevisiae rad50 mutant strain, stronger effect = higher value
Outline: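 Growth inhibition read against vehicle controls in rad50EPP+ yeast, a strain altered in DNA damage repair, after compound exposure.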

[3] = NCI Yeast Anticancer Drug Screen. Data for the mgt1 strain (AID 153); details: S. cerevisiae mgt1 mutant growth inhibition, stronger effect = higher value
Outline: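 mgt1 yeast grown with test compound; read-out is growth inhibition versus vehicle-treated cultures.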

[4] = NCI Yeast Anticancer Drug Screen. Data for the rad50 strain (AID 155);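 note: 0% = growth of vehicle-only cultures of the same strain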; details: S. cerevisiae rad50 strain growth inhibition, stronger effect = higher value
Outline: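 Cells are treated with compound, grown, and their growth is then scored against vehicle-only cultures of the same repair-deficient yeast strain.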

[5] = NCI Yeast Anticancer Drug Screen. Data for the mec2-1 strain (AID 157); details: S. cerevisiae mec2-1 strain, stronger effect = higher value
Outline: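 Yeast mec2-1 mutant treated with compound. Readout: growth inhibition vs vehicle controls.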

[6] = NCI Yeast Anticancer Drug Screen. Data for the rad14 strain (AID 159);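 note: 0% = growth of vehicle-treated control cultures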; details: S. cerevisiae rad14 strain growth inhibition, stronger effect = higher value
Outline: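 Readout: yeast growth inhibition, referenced to vehicle-only cultures. Strain bears a defined alteration in DNA damage repair.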

[7] = NCI Yeast Anticancer Drug Screen. Data for the sgs1 mgt1 strain (AID 161);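 note: 0% = growth of cultures given vehicle only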; details: S. cerevisiae sgs1 mgt1 strain, stronger effect = higher value
Outline: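 Inhibition of yeast growth, normalised to vehicle-treated controls, is reported for a strain bearing genetic alterations in DNA damage repair.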

[8] = NCI Yeast Anticancer Drug Screen. Data for the CLN2oe strain (AID 163);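 note: 0% = growth of vehicle-only control cultures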; details: S. cerevisiae CLN2oe strain, stronger effect = higher value
Outline: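 Read-out: yeast growth inhibition, expressed relative to vehicle-only controls. The strain bears an engineered cell-cycle alteration.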

[9] = NCI Yeast Anticancer Drug Screen. Data for the cln2 rad14 strain (AID 165);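 note: 0% = growth equal to vehicle treated cultures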; details: S. cerevisiae cln2 rad14 strain, stronger effect = higher value
Outline: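 cln2 rad14 yeast strain; compound exposure; growth inhibition read vs vehicle controls.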

[10] = NCI Yeast Anticancer Drug Screen. Data for the bub3 strain (AID 167); details: S. cerevisiae bub3 mutant strain, stronger effect = higher value
Outline: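 Part of a panel of yeast mutants defective in DNA damage repair or cell cycle regulation. Each strain is grown with compound, and inhibition is calculated relative to solvent-treated cultures.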

[11] = NCI Yeast Anticancer Drug Screen. Data for the wt2 strain (AID 169);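 note: 0% = growth of vehicle-treated yeast cultures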; details: S. cerevisiae wt2 strain growth inhibition, stronger effect = higher value
Outline: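 Read-out: growth inhibition versus vehicle-treated control cultures after compound exposure of the yeast strain.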

[12] = NCI Yeast Anticancer Drug Screen. Data for the mlh1 strain (AID 171);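 note: 0% = growth of vehicle-treated control cultures of the same strain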; details: S. cerevisiae mlh1 strain growth inhibition, stronger effect = higher value
Outline: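 Read-out: growth inhibition versus vehicle controls. Strain: engineered yeast with a defined DNA repair or cell cycle defect, compound-treated.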

[13] = NCI Yeast Anticancer Drug Screen. Data for the sgs1 strain (AID 173);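 note: 0% = growth of vehicle-only control cultures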; details: S. cerevisiae sgs1 mutant, stronger effect = higher value
Outline: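 Read-out: yeast growth inhibition relative to vehicle controls, following compound exposure of a strain with a defined DNA repair/cell cycle alteration.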

[14] = NCI Yeast Anticancer Drug Screen. Data for the mlh1 rad18 strain (AID 175); details: S. cerevisiae mlh1 rad18 strain growth inhibition, stronger effect = higher value
Outline: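 Yeast w/ defined DNA-repair lesions; compound exposure; growth vs vehicle controls → % inhibition.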

[15] = NCI Yeast Anticancer Drug Screen. Data for the rad18 strain (AID 177); details: S. cerevisiae rad18 mutant growth inhibition, stronger effect = higher value
Outline: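 Readout: growth inhibition vs vehicle controls. Cells: genetically altered yeast strain, DNA repair defect.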

[16] = at 5.0 µM (retest, dose inferred, filed as 0.5)
[17] = at 50.0 µM (retest, dose inferred, filed as 5.0)

Structure (SMILES): CC[C@@]1(OC(=O)CCC(=O)O)C(=O)OCc2c1cc1n(c2=O)Cc2cc3ccccc3nc2-1
- growth inhibition ([1]; at 1.2 µM): 4%
- growth inhibition ([1]; at 3.7 µM): -2%
- growth inhibition ([1]; at 11.0 µM): 7%
- growth inhibition ([1]; at 33.0 µM): 57%
- growth inhibition ([1]; at 100.0 µM): 90% (active)
- growth inhibition ([2]; at 1.2 µM): 14%
- growth inhibition ([2]; at 3.7 µM): 47%
- growth inhibition ([2]; at 11.0 µM): 79% (active)
- growth inhibition ([2]; at 33.0 µM): 85% (active)
- growth inhibition ([2]; at 100.0 µM): 89% (active)
- growth inhibition ([3]; at 1.2 µM): -6%
- growth inhibition ([3]; at 3.7 µM): -2%
- growth inhibition ([3]; at 11.0 µM): 9%
- growth inhibition ([3]; at 33.0 µM): 59%
- growth inhibition ([3]; at 100.0 µM): 89% (active)
- growth inhibition ([4]; at 1.2 µM): 79% (active)
- growth inhibition ([4]; at 3.7 µM): 86% (active)
- growth inhibition [4, 16]: 85% (active)
- growth inhibition ([4]; at 11.0 µM): 91% (active)
- growth inhibition ([4]; at 33.0 µM): 94% (active)
- growth inhibition [4, 17]: 94% (active)
- growth inhibition ([4]; at 50.0 µM): 80.7% (active)
- growth inhibition ([4]; at 100.0 µM): 94% (active)
- growth inhibition ([5]; at 1.2 µM): 6%
- growth inhibition ([5]; at 3.7 µM): 6%
- growth inhibition [5, 16]: 11%
- growth inhibition ([5]; at 11.0 µM): 66%
- growth inhibition ([5]; at 33.0 µM): 89% (active)
- growth inhibition [5, 17]: 94% (active)
- growth inhibition ([5]; at 50.0 µM): 85.9% (active)
- growth inhibition ([5]; at 100.0 µM): 94% (active)
- growth inhibition ([6]; at 1.2 µM): 14%
- growth inhibition ([6]; at 3.7 µM): -2%
- growth inhibition ([6]; at 11.0 µM): 31%
- growth inhibition ([6]; at 33.0 µM): 69%
- growth inhibition ([6]; at 100.0 µM): 89% (active)
- growth inhibition [7, 16]: 30%
- growth inhibition [7, 17]: 91% (active)
- growth inhibition ([7]; at 50.0 µM): 76.3% (active)
- growth inhibition ([8]; at 1.2 µM): 10%
- growth inhibition ([8]; at 3.7 µM): 21%
- growth inhibition ([8]; at 11.0 µM): 33%
- growth inhibition ([8]; at 33.0 µM): 73% (active)
- growth inhibition ([8]; at 100.0 µM): 87% (active)
- growth inhibition [9, 16]: 5%
- growth inhibition [9, 17]: 72% (active)
- growth inhibition ([9]; at 50.0 µM): 37.5%
- growth inhibition ([10]; at 1.2 µM): -15%
- growth inhibition ([10]; at 3.7 µM): -11%
- growth inhibition [10, 16]: 16%
- growth inhibition ([10]; at 11.0 µM): 4%
- growth inhibition ([10]; at 33.0 µM): 62%
- growth inhibition [10, 17]: 89% (active)
- growth inhibition ([10]; at 50.0 µM): 64.2%
- growth inhibition ([10]; at 100.0 µM): 86% (active)
- growth inhibition ([11]; at 1.2 µM): -13%
- growth inhibition ([11]; at 3.7 µM): -19%
- growth inhibition ([11]; at 11.0 µM): -7%
- growth inhibition ([11]; at 33.0 µM): 69%
- growth inhibition ([11]; at 100.0 µM): 87% (active)
- growth inhibition ([12]; at 1.2 µM): -9%
- growth inhibition ([12]; at 3.7 µM): -7%
- growth inhibition ([12]; at 11.0 µM): 2%
- growth inhibition ([12]; at 33.0 µM): 70% (active)
- growth inhibition ([12]; at 100.0 µM): 83% (active)
- growth inhibition ([13]; at 1.2 µM): 18%
- growth inhibition ([13]; at 3.7 µM): 21%
- growth inhibition ([13]; at 11.0 µM): 31%
- growth inhibition ([13]; at 33.0 µM): 80% (active)
- growth inhibition ([13]; at 100.0 µM): 88% (active)
- growth inhibition [14, 16]: 16%
- growth inhibition [14, 17]: 85% (active)
- growth inhibition ([15]; at 1.2 µM): 6%
- growth inhibition ([15]; at 3.7 µM): 10%
- growth inhibition ([15]; at 11.0 µM): 27%
- growth inhibition ([15]; at 33.0 µM): 68%
- growth inhibition ([15]; at 100.0 µM): 81% (active)

Structure (SMILES): Nc1nc(F)nc2c1ncn2C1OC(COP(=O)(O)O)C(O)C1O (stereo not drawn)
- growth inhibition ([1]; at 1.2 µM): 1%
- growth inhibition ([1]; at 3.7 µM): 1%
- growth inhibition ([1]; at 11.0 µM): 2%
- growth inhibition ([1]; at 33.0 µM): 5%
- growth inhibition ([1]; at 100.0 µM): 2%
- growth inhibition ([3]; at 1.2 µM): -3%
- growth inhibition ([3]; at 3.7 µM): 0%
- growth inhibition ([3]; at 11.0 µM): 2%
- growth inhibition ([3]; at 33.0 µM): 5%
- growth inhibition ([3]; at 100.0 µM): 12%
- growth inhibition ([4]; at 1.2 µM): 3%
- growth inhibition ([4]; at 3.7 µM): 9%
- growth inhibition ([4]; at 11.0 µM): 18%
- growth inhibition ([4]; at 33.0 µM): 32%
- growth inhibition ([4]; at 50.0 µM): 11.1%
- growth inhibition ([4]; at 100.0 µM): 61%
- growth inhibition ([5]; at 1.2 µM): 1%
- growth inhibition ([5]; at 3.7 µM): 7%
- growth inhibition ([5]; at 11.0 µM): 13%
- growth inhibition ([5]; at 33.0 µM): 27%
- growth inhibition ([5]; at 50.0 µM): 4.2%
- growth inhibition ([5]; at 100.0 µM): 87% (active)
- growth inhibition ([6]; at 1.2 µM): -1%
- growth inhibition ([6]; at 3.7 µM): -2%
- growth inhibition ([6]; at 11.0 µM): 2%
- growth inhibition ([6]; at 33.0 µM): 5%
- growth inhibition ([6]; at 100.0 µM): 19%
- growth inhibition ([7]; at 50.0 µM): -1.15%
- growth inhibition ([8]; at 1.2 µM): -4%
- growth inhibition ([8]; at 3.7 µM): -5%
- growth inhibition ([8]; at 11.0 µM): -5%
- growth inhibition ([8]; at 33.0 µM): -5%
- growth inhibition ([8]; at 100.0 µM): -2%
- growth inhibition ([9]; at 50.0 µM): -3.75%
- growth inhibition ([10]; at 1.2 µM): -8%
- growth inhibition ([10]; at 3.7 µM): -8%
- growth inhibition ([10]; at 11.0 µM): -3%
- growth inhibition ([10]; at 33.0 µM): -10%
- growth inhibition ([10]; at 50.0 µM): -29.9%
- growth inhibition ([10]; at 100.0 µM): -1%
- growth inhibition ([13]; at 1.2 µM): 18%
- growth inhibition ([13]; at 3.7 µM): 30%
- growth inhibition ([13]; at 11.0 µM): 39%
- growth inhibition ([13]; at 33.0 µM): 47%
- growth inhibition ([13]; at 100.0 µM): 53%
- growth inhibition ([14]; at 50.0 µM): -26.4%
- growth inhibition ([15]; at 1.2 µM): -2%
- growth inhibition ([15]; at 3.7 µM): -1%
- growth inhibition ([15]; at 11.0 µM): 1%
- growth inhibition ([15]; at 33.0 µM): 5%
- growth inhibition ([15]; at 100.0 µM): 19%
